The text below walks through data of the supplement of paper PMC6555819.

In the test the test system is PPARg DBDmut:RXRa IVT, anti-PPARg (DBD mutation: PPARg1 K132A/R137A, NR concentration 270 nM, RXRa partner concentration 90 nM). As to the kind of experiment: PBM binding z-score (relative to random genomic background probes); higher = stronger binding; sequences stand for … in GC…GCGATTGACAGCGTAGAATGAAGG
Put shortly:
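Binding buffer was PBS pH 7.4 with 2% milk, 0.02% Triton X-100, 1 mM DTT, 0.2 mg/mL BSA and 0.4 mg/ml salmon testes DNA. In it, ligand-free nuclear receptor dimers were incubated 1 h on custom Agilent 4×180K protein-binding microarrays carrying double-stranded probes. Antibodies against each partner (one per run) detected binding, and z-scores were calculated against random background probes after regression normalization of scanned fluorescence.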
For the sequence CCTCCTAGGTCATGGTCAGCTAATCTACAGTATG, the PBM binding z-score turned out to be 0.488. The value for CCAGACAGGTGAAAGGTAACACAGTCTGGTACGC was -0.472. The value for AGAACGAGGGCAATGAGTTGATAGCGCGGGTGGC was 0.0277; that for ATATGTAGGTTATCGGGTCAATCAGTTTGCGCAT was 3.15. For the sequence ACAGACAGATGAGTGAAGGTAACTCAGCTGGACG, the PBM binding z-score was found to be 0.781. The value for GCAGACAGGTGAAAAGCAGGTAACTCAGGGTGGC was -0.581; that for TCGAGTAGGTTACCAAGGGGGCATTCAGCTTTCT was 4.92; that for GCGACTGGGGCAAAGCAGGTTACCAAAAGGTTGG was -0.303. The value for ATATGTAGGTTACATCCAGGTCATTCAGGCTATG was 2.75; that for CCTACTGGGCCAAATGTCATTGATTCCAATGCTC was 0.17; that for ACTGTTAGTTGACTTAGGGCAACCGATACGACGC was 0.909. The figure for ATCTAAAGGTCGAGGTGAGTATAGAGAAAGGGAA is 1.38. As to CCTAGTTGGTCAAGGGCACACACGCTATAGGTAC, the PBM binding z-score was -0.275. The figure for TCTTGTAGATCAACAGGAGGCTAAGAAAGATCGA is 0.507.

Regarding TCATATAGGTAAACAGGTGAAAATCCGTAAGTTA, the PBM binding z-score turned out to be 1.27. The value for CGTCCAAGGTCTATGCTAGGTCAGTGAAAGCATT was -1.49; that for CGTCCAAGGTCAAGGTCAGTGGAAGAGACTCGAA was 0.113; that for AGAATGAGGTTATTAAGTTCAGGGAATTGCGGTC was 1.24.

For CCTTACGGGTCACTCCAGGTAATAGCATCGGAGT, the PBM binding z-score was found to be 0.64. The figure for ATCGAAAGGACGACGAGGTGAGTATACACCGTTT is 0.774; for CGTCCAAGGTCATAGGAGGTCAGTGAAGACAGAT it is 0.77; for GATACAGGGTCAAGGCCAGAGAACGCGTATTGAT it is 1.58.

For the sequence TCTATTAGTTGAAAGGCAACCGACGAGTCCGTTT, the PBM binding z-score was found to be 0.573. As for CCGACTGGGGCAAAGGTTACCATCCTCAGTACGA, the PBM binding z-score was -0.502. For TCTTGTAGATCAAGCAGGATAAGAAAGCCTGAGT, the PBM binding z-score was determined as 0.695. As for AGACCGAGGGCACGCTGAGTTGATAGCAGAGTAG, the PBM binding z-score is -0.432. The figure for TCTAGTTGGTCACCGAGGTCACACACGACGGGTA is 1.31; for CGTGCAAGGTCAGCAGGTCAGTGAAAGCGACGTG it is -0.142; for CCTCGCAGGACAACAGGAGGTCAGAGCTGCCAGA it is -0.749.

ATCTCTAGATAAAAGTTCAGTGAATCCCGAGGAT registered a PBM binding z-score of 1.04. The value for CCTAGCAGGCCAGGGTCAATCAAGCATTTCGCTT was -1.44; that for TCTTGTACATCAAAGGTTAAGAAAGCCGAAGCCT was 1.53; that for ACTATTAGTTGAGACGAGGGCAACCGTTAGGTTG was 0.0213. The value for AGAATGAGGTTATTAAGATCAGGCAATTGCGGTC was 0.272. The value for GCATATAGATAATACAAGGTGAAAGTCCGATTGT was 1.29; that for GCTTGTAGATCAAGGTTAGGAAAGACTAAGCTAA was -0.619; that for AGAATGATGTTATTAAGATCAGGGAATTGCGGTC was 0.648.

In turn, CCGACTGGGGCAAAGGTTACCATTCTCAGTACGA had a PBM binding z-score of 0.712. With ATATGTAGGTTATCGGGTCATTTAGTTTGCGCAT, the PBM binding z-score came to 1.55. The value for TCATATAGGTAAATGCTAGGTTAAAGTCCGATCT was 1.36.
